Measured values as given in PubChem BioAssay (NCI).
The panel holds about 79,000 compounds, 15% with a hit somewhere; the sample as a whole holds those more often. Unmarked numbers belong to inactive results. The source made the active and inactive calls. No stated cut-off is given here; in the data, active means growth inhibition above about 70%; inactive means the rest.

How the values were obtained:
[1] = NCI Yeast Anticancer Drug Screen. Data for the rad50 strain (AID 155);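 further: 0% = growth of vehicle-only cultures of the same strain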; details: S. cerevisiae rad50 strain growth inhibition; at 50.0 µM; stronger effect = higher value
Method in brief: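 Inhibition values express reduced yeast growth in compound-treated cultures relative to vehicle-treated controls.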

[2] = NCI Yeast Anticancer Drug Screen. Data for the mec2-1 strain (AID 157); details: S. cerevisiae mec2-1 strain, at 50.0 µM, stronger effect = higher value
Method in brief: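 Strain: mec2-1 (DNA repair/cell cycle alteration). Compound exposure, then growth measured; inhibition expressed relative to vehicle.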

[3] = NCI Yeast Anticancer Drug Screen. Data for the sgs1 mgt1 strain (AID 161);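 further: 0% = growth of cultures given vehicle only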; details: S. cerevisiae sgs1 mgt1 strain, at 50.0 µM, stronger effect = higher value
Method in brief: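 Mutant yeast exposed to compound; growth scored against vehicle-only wells.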

[4] = NCI Yeast Anticancer Drug Screen. Data for the cln2 rad14 strain (AID 165);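 further: 0% = growth equal to vehicle treated cultures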; details: S. cerevisiae cln2 rad14 strain, at 50.0 µM, stronger effect = higher value
Method in brief: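 Compounds are applied to the cln2 rad14 yeast strain, and growth is then compared with that of vehicle-treated cultures to give inhibition.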

[5] = NCI Yeast Anticancer Drug Screen. Data for the bub3 strain (AID 167); details: S. cerevisiae bub3 mutant strain, at 50.0 µM, stronger effect = higher value
Method in brief: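 Steps: expose the mutant yeast strain to compound; grow alongside vehicle-treated cultures; measure growth; express inhibition against the vehicle cultures.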

[6] = NCI Yeast Anticancer Drug Screen. Data for the mlh1 rad18 strain (AID 175); details: S. cerevisiae mlh1 rad18 strain growth inhibition; at 50.0 µM; stronger effect = higher value
Method in brief: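 Read-out is yeast growth inhibition, calculated against vehicle-only controls. The compound was applied to a strain engineered with DNA damage repair alterations.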

Structure (SMILES)	growth inhibition [1]	growth inhibition [2]	growth inhibition [3]	growth inhibition [4]	growth inhibition [5]	growth inhibition [6]
COc1ccc(/C=C/C(=O)C(C)(C)CN2CCCCC2)cc1	39.9%	24.9%	20.5%	37.8%	36.5%	39.2%
COc1ccc(/C=C2\CCC(CNc3cc(C)on3)C2=O)cc1 (configuration not stated)	21.5%	-14.6%	17.1%	37.1%	29.1%	-19.4%
OCCCN=C1CCCCC1	-3.4%	-10.3%	-35.5%	-54.4%	-11%	-13.3%
CC1c2c(cc(=O)n(Cc3ccccc3)c2O)C(=O)N1Cc1ccccc1 (configuration not stated)	-12.6%	16.9%	3.85%	4.75%	-23.6%	8.85%
C(/C=C/c1ccccc1)=Nc1ccc2c(c1)Cc1ccccc1-2	0.4%	-0.35%	-25.8%	-27.9%	-15.8%	9.9%
CCOC(=O)C(/C=N\c1[nH]ncc1C#N)=C(/C(=O)OCC)c1ccc(O)cc1	4.55%	5.9%	-13.7%	-21.2%	-3%	15.4%
COc1ccc(C(=O)N/N=C/c2c(C)n(C)n(-c3ccccc3)c2=O)cc1	-54.1%	-18.6%	-61.2%	-6.45%	-52.5%	-48.5%
CCCCCCC#CC(=O)OC	-3.05%	-21.6%	1.5%	15.4%	-11.6%	24.4%
CCOC(=O)/C=C1\CCC(C)n2c1nccc2=O (configuration not stated)	-14.1%	4.8%	-6%	-7.5%	14.5%	14.3%
CC(=O)NCc1cc([N+](=O)[O-])ccc1O	11.6%	2.55%	-0.8%	-6.2%	-3.55%	5.05%
COC(=O)c1nc(=S)[nH]c(C(=O)OC)c1C(=O)c1ccc(OC)cc1	-31.9%	-17.6%	-10.2%	-7.9%	-30.4%	1.2%
C[C@@]1(Cc2ccccc2)C(=O)N2[C@@H](CO)C(c3ccccc3)O[C@]2(C)c2ccccc21 (some centres not stated)	-10.8%	4.7%	-14.7%	-6.05%	-8.8%	-29.3%
CN(NC(=O)c1ccccc1)C(=O)c1ccccc1	15.6%	7.4%	11.6%	-15%	6.05%	3.75%
CC(=O)c1ccc(Cl)c(-n2cccc2)c1	4.2%	-12.1%	13%	17.6%	17.8%	-0.45%
Nc1nc(N)c2[nH]cnc2n1 (tested in a mixture with another compound)	-25.5%	-17.1%	-31.6%	11.3%	-41.6%	-12%
CC(=O)Nc1cccc(Oc2ccc(Cl)cc2[N+](=O)[O-])c1	13%	-6.6%	-2.75%	-5.2%	2.35%	7.95%
CCOc1ccccc1NCN1C(=O)c2ccccc2C1=O	-38.9%	-35.1%	-12.2%	-8.65%	-18.3%	-20.1%
COC(=O)CCOc1ccccc1	15.1%	5.1%	0.25%	11.9%	-8.8%	-18.8%
CCOc1ccc(N(O)C(C)=O)cc1	1.9%	-10.4%	3%	-43.4%	-8.75%	0%
ClCCOC(c1ccc(Cl)cc1)c1ccc(Cl)cc1	-1.6%	3.5%	-4.55%	-12.9%	0.45%	19.8%
CSC(=S)Nc1nc2ccc(Cl)cc2s1	-1.45%	6.75%	15.3%	3.15%	17.7%	3.2%

Structure (SMILES)	growth inhibition [1]	growth inhibition [2]	growth inhibition [3]	growth inhibition [4]	growth inhibition [5]	growth inhibition [6]
COc1cc([C@@H]2c3cc4c(cc3[C@H](O)[C@H]3COC(=O)[C@@H]23)OCO4)cc(OC)c1OC	2.55%	4.2%	1.2%	5.7%	7.15%	16.2%
Nc1nc2ncn(COC(CO)CO)c2c(=O)[nH]1	7%	6.9%	-2.3%	18.6%	0.85%	20.1%
COc1cccc(C(OC(=O)c2ccccc2)c2nncc3ccccc23)c1OC (configuration not stated)	32.4%	11.8%	9.6%	5.9%	9.85%	5.8%
CCOC(=O)/C(=C\c1ccccc1Cl)C(C)=O	99.3% (active)	98.8% (active)	99.5% (active)	98.5% (active)	98.8% (active)	99.5% (active)
CC(=O)COc1ccccc1	-2.7%	-10.5%	7.75%	6.45%	-6.85%	15.4%
CCCCCC(=O)C(CCCC)C(=O)OCC (configuration not stated)	-6.15%	-0.1%	-25.2%	2.6%	-12%	-33.5%
O=C1C(N=Cc2c(O)ccc3ccccc23)CON1C(c1ccccc1)(c1ccccc1)c1ccccc1 (configuration not stated)	55.5%	37.5%	28.9%	20.1%	3.55%	40.5%
Oc1ccc2ccccc2c1C(c1ccccc1)N1CCOCC1 (configuration not stated)	-2.5%	-11%	-5.9%	-24.7%	-12.4%	-15.2%
N#CC(c1ccccc1)C1CCCCC1 (configuration not stated)	-8.65%	-20%	-4.95%	-4.3%	6.1%	20.4%
COc1cc(-c2c(C)oc(C)c2C(C)=O)ccc1OCc1ccccc1	9.6%	-1.95%	-9.1%	11.8%	14.8%	14.4%
COc1cc(C(=O)CC(=O)Cc2ccc3ccccc3n2)cc(OC)c1OC	2.75%	1.3%	0.9%	-15.7%	2.05%	38.2%
Cc1cc(C)cc(C(C)C)c1	-15.4%	-4.35%	-22.9%	5.95%	-11.6%	-6.95%
O=C(NCc1ccccc1)NC(c1ccccc1)(c1ccccc1)c1ccccc1	28.9%	14.2%	34.6%	11.8%	-4.25%	30.9%
COC1=C(c2ccccc2)P(=O)(Cc2ccccc2)C2CCCC12 (configuration not stated)	4.95%	21.4%	35.9%	7.6%	21.4%	-17.3%
CCOC(=O)C(=O)C(/C(=N/N(C)C)C(=O)Nc1ccc(C)cc1C)c1nc2ccccc2[nH]c1=O (configuration not stated)	-21.7%	-22.1%	3.8%	11.7%	1%	12.5%
O=C(OCc1ccccc1)c1ccccc1	18.9%	3.05%	10.8%	-13.3%	28.1%	51.9%
N#CNc1nc(N)cc(=O)[nH]1	-4.65%	-23.6%	-2.45%	3%	-27.1%	11.2%
C=C(C)C(=O)NC(Cc1cnc[nH]1)C(=O)O (configuration not stated)	8.2%	0.5%	16.1%	1.15%	15.2%	0.55%
CCCOC(=O)c1c(Cl)c(Cl)c(Cl)c(Cl)c1C(=O)OCCC	12.8%	-20.8%	4.8%	-3.05%	-15.2%	8.3%
CC1(C)C(=O)CCC2(C)C(OC(=O)c3ccc(C(=O)O)cc3)CCCC12 (configuration not stated)	-2%	37.5%	30.1%	-15.4%	20.2%	18.4%
O=S(NOCc1ccccc1)c1ccccc1 (configuration not stated)	13.3%	24.2%	3.95%	-31.8%	-6%	9.75%
